# Measured potencies and affinities stand elsewhere. Active and inactive are the calls of the source.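 The calls were made as follows: active = viability loss whose fitted half-maximal concentration is at most twice the top valid tested dose; inconclusive = flat curve with 30 to 70% loss, or poor fit; inactive = the rest.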
# Experiment: viability loss in HepG2 liver cells – cell-based, ATP luminescence, cherry-pick, set 6, cytotoxicity control, dose response (AID 1053125);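 also: negative values mean loss of viability signal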
# Conditions: ATP luminescence (CellTiter-Glo), 72 h; series mostly up to 26 µM; activity change, negative = cytotoxicity: at the top concentration
row,SMILES,"activity change, negative = cytotoxicity"
1,CCOc1ccc2nc(NCCCNC(=O)c3cc(OC)c(OC)c(OC)c3)c(C#N)cc2c1,-2.45% (inactive)
2,C=CCc1c(O)c(CC)cc2c(C)cc(=O)oc12,-9.42% (inactive)
3,O=C(Nc1ccc(-c2ccco2)cc1)C1CCCN(Cc2ccco2)C1 (centres undefined),-14.2% (inactive)
4,COc1ccc(CCN=C(N)NS(=O)(=O)c2ccc(F)cc2)cc1,-13.1% (inactive)
5,COc1cc(C(c2c(C(=O)O)[nH]c3ccccc23)c2c(C(=O)O)[nH]c3ccccc23)ccc1OCc1ccccc1,-14.1% (inactive)
6,C/C(=N\NC(=O)CC#N)c1cc2ccc(O)cc2oc1=O,2.89% (inactive)
7,N#Cc1c(NCCCO)nc(NCc2ccccc2)c2c1CCN(Cc1ccccc1)C2,-14.7% (inactive)
8,NC(=O)c1c(NC(=O)Cc2ccccc2)sc2c1CCN(Cc1ccccc1)C2,-10.1% (inactive)
9,CC(C)OCCCn1c(=N)c(C(N)=S)cc2c(=O)n3ccccc3nc21,-3.52% (inactive)
10,CCc1cccc(OC2OC(CO)C(O)C(O)C2NC(C)=O)c1 (centres undefined),-12.1% (inactive)
11,N#C/C(=C\c1ccc(N2CCOCC2)o1)C(=O)NCCc1ccccc1,-9.69% (inactive)
12,Cc1c(O)ccc2cc(S(=O)(=O)c3ccccc3)c(=O)oc12,-11.2% (inactive)
13,CC(=O)c1cccc(-c2ccnc3c2CC(C(=O)NCc2ccc(F)c(F)c2)O3)c1 (centres undefined),2.47% (inactive)
14,CCN(CC)c1ccc2cc(C(N)=O)c(=O)oc2c1,3.5% (inactive)
15,CC1(C)CC(=O)C2=C(C1)OC(N)=C(C#N)[C@@H]2c1ccccc1[N+](=O)[O-],-5.15% (inactive)
16,CC(=O)c1cc2ccc(O)cc2oc1=O,-4.29% (inactive)
17,[O-]/[N+](=C/c1ccccc1)c1ccccc1,18.8% (inactive)

row,SMILES,"activity change, negative = cytotoxicity"
1,O=C(c1cccc(Cl)c1)N1CCC(=O)N(C(COCc2ccccc2)Cc2ccccc2)CC1 (centres undefined),-2.11% (inactive)
2,CCCOc1c(Br)cc(C2C3=C(CCCC3=O)N(C)C3=C2C(=O)CCC3)cc1OC,-0.917% (inactive)
3,Cc1ccc2nc3c(cc(C(N)=S)c(=N)n3CCCOC(C)C)c(=O)n2c1,-1.02% (inactive)
4,COc1cc(C(=O)OCC(C)=O)cc(NC(=O)c2ccco2)c1OC,2.34% (inactive)
5,COc1ccc(S(=O)(=O)N2CCCC2CNC(=O)C(=O)NC2CCCC2)cc1 (centres undefined),-7.24% (inactive)
6,COC(=O)C1=CN(C)C=C(C(=O)OC)C1c1ccccc1Cl,-5.6% (inactive)
7,S=c1[nH]c2ccc(Cc3ccc4[nH]c(=S)[nH]c4c3)cc2[nH]1,-19.2% (inactive)
8,Cc1ccc(S(=O)(=O)Nc2ccc(Nc3ccccc3)cc2)cc1,-9.07% (inactive)
9,CCOC(=O)c1cc2c(=O)n3ccccc3nc2n(CCCOC)c1=NC(=O)c1ccncc1,-12.2% (inactive)
10,CNC(=O)c1ccc(NC(=O)c2cccc(C(F)(F)F)c2)cc1,18.7% (inactive)
11,Cc1c(Nc2c3ccccc3nc3ccccc23)c(=O)n(-c2ccccc2)n1C,-6.17% (inactive)
12,N#Cc1ccc(OCC(=O)OCC(=O)N2CCc3ccccc32)cc1,-1.16% (inactive)
13,CN(C)C(=O)CSc1nc2ccc(C(=O)c3ccccc3)cc2[nH]1,-13.4% (inactive)
14,Cc1cccn2c(=O)c3cc(C(=O)NCc4ccco4)c(=N)n(CCc4ccccc4)c3nc12,1.38% (inactive)
15,COc1ccc(NC(=O)C2CCC(CNS(=O)(=O)c3cccs3)CC2)cc1 (centres undefined),4.3% (inactive)
16,COc1ccc(C2CC(c3cccs3)=NN2c2nc(C)c(C(C)=O)s2)cc1OC (centres undefined),-14.8% (inactive)
17,CCOCCCNC(=S)N1CCCN(c2nc3cc(C)c(C)cc3cc2C#N)CC1,25.8% (inactive)
